Sampled rows, rich in hits. Any-hit rate of the full collection: about 32%.
PostGolgi yeast = growth inhibition of a yeast mutant, post-Golgi transport screen | post-Golgi transport phenotypic cell assay | inhibition, % at 10 µM | 98,000 compounds, 0.9% hits | AID 739;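 also: yeast cells grown in 1536-well plates; yeast grown about 18 h at 30C before absorbance read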
CYP2C9 inh = blocks human cytochrome P450 2C9; P11712; CYP2C9 Supersomes, luciferin-H conversion, luminescence; inhibition, % at 5 µM; 96,000 compounds, 20% hits;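 active = blocking of liver enzyme CYP2C9 beyond about 50% at 5 µM, limit read from the data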
Target sequence (P11712 whole entry, looked up): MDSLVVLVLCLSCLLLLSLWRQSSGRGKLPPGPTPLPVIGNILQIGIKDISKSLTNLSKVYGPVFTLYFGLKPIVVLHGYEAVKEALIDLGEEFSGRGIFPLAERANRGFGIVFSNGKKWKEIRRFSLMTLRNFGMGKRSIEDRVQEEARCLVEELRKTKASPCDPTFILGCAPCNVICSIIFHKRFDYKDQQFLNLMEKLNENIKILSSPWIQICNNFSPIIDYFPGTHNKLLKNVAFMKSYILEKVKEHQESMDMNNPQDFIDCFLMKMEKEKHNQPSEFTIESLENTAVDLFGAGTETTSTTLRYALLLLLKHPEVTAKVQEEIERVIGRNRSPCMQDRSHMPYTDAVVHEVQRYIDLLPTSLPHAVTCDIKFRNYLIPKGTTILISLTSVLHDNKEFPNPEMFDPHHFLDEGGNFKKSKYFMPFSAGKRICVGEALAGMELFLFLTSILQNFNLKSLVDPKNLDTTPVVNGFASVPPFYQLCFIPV
CYP2C19 inh = inhibitors of human CYP2C19 | 96,000 compounds, 21% hits | P33261 | AID 778 | CYP2C19 Supersomes, luciferin-H EGE luminescence, 30 min | inhibition, % at 5 µM;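 active = CYP2C19 inhibition above a set limit at 5 µM in the primary screen, cut at about 50% in these data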;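 also: plate controls were negative control wells for no effect and 2.5 mM tranylcypromine positive control for full effect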
CYP2C9 act = increases human cytochrome P450 2C9 activity; 96,000 compounds, 1.4% hits; activation factor at 5 µM; P11712; recombinant CYP2C9, luciferin-H conversion, luminescence; active compounds read high; factor 1 = untreated enzyme, 0 = blocked;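 active = activation factor of 2 or more for CYP2C9 at a 5 µM dose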;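 also: 0 = sulfaphenazole-blocked wells and 1 = vehicle-only wells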
CYP2C19 act = activators of human cytochrome P450 2C19. P33261. recombinant CYP2C19, luciferin-H EGE luminescence; active compounds read high; 0 = fully inhibited enzyme, 1 = untreated enzyme. activation factor at 5 µM. 96,000 tested, under 10 active;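 active = activation factor of at least 2 at 5 µM in the primary screen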;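 also: 0 = wells with 2.5 mM tranylcypromine and 1 = vehicle-only wells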
PostGolgi ctrl = yeast control strain growth, post-Golgi counter-screen; inhibition, % at 10 µM; 98,000 compounds, 5% hits; efflux-deficient yeast background strain, growth absorbance A615, 16 h; AID 738
Starred values were filed as active, the others as inactive. Rule as the data show it, unless noted: active = inhibition above about 30%; inactive = the rest.

CC(=O)c1cn(CC(=O)NCc2ccco2)c2ccccc12 was read as PostGolgi yeast -4, CYP2C9 inh 1, CYP2C19 inh 36, CYP2C9 act 1, CYP2C19 act 0.6 and PostGolgi ctrl 3.
For COc1ccc(-n2c(SCC(=O)Nc3cc(C)on3)nc3c(c2=O)SCC3)cc1 the results were PostGolgi yeast 1 and PostGolgi ctrl -1.
`Cc1ccc(S(=O)(=O)N(CC(=O)N2CCC(C)CC2)Cc2ccccc2F)cc1` gave PostGolgi yeast -5, CYP2C9 inh 79*, CYP2C19 inh 84*, CYP2C9 act 0.2, CYP2C19 act 0.2 and PostGolgi ctrl 37*.
Screening CC(C)CC(OC(=O)c1ccco1)C(=O)NC1CCCCC1 (stereo not given) returned PostGolgi yeast 12, CYP2C9 inh 87*, CYP2C19 inh 83*, CYP2C9 act 0.1, CYP2C19 act 0.2 and PostGolgi ctrl 1.
For CCN(CC)C(=O)c1cnn(-c2ccccc2)c1NC(=O)c1cccc(F)c1 the results were PostGolgi yeast 6, CYP2C9 inh 11, CYP2C19 inh 29, CYP2C9 act 0.9, CYP2C19 act 0.7 and PostGolgi ctrl 4.
Screening O=C(CN1C(=O)c2ccccc2S1(=O)=O)NCCSC1CCCCC1 returned PostGolgi yeast -3, CYP2C9 inh 24, CYP2C19 inh 11, CYP2C9 act 0.8, CYP2C19 act 0.9 and PostGolgi ctrl 0.
Screening CCCCNC(=O)Nc1nnc(-c2ccc(Cl)cc2)o1 returned PostGolgi yeast -3, CYP2C9 inh -9, CYP2C19 inh -13, CYP2C9 act 1.1, CYP2C19 act 1.1 and PostGolgi ctrl 19.
For COc1ccc(C(=O)Nc2ccccc2C(=O)N/N=C/c2cccc3ccccc23)cc1 the results were PostGolgi yeast -12, CYP2C9 inh 50, CYP2C19 inh 37, CYP2C9 act 0.5, CYP2C19 act 0.6 and PostGolgi ctrl 23.
For COC(=O)c1ccc(NC(=O)CN2CCN(c3cccc(Cl)c3)CC2)cc1 the results were PostGolgi yeast 3, CYP2C9 inh 76*, CYP2C19 inh 61*, CYP2C9 act 0.2, CYP2C19 act 0.4 and PostGolgi ctrl 27.
`O=C1CSC(c2ccccc2F)N1CCN1CCCCC1` (stereo not given) gave PostGolgi yeast -4, CYP2C9 inh -11, CYP2C19 inh 43, CYP2C9 act 1.1, CYP2C19 act 0.6 and PostGolgi ctrl -1.
Cc1ccc(C(=O)NNC(=O)CSc2nnc(-c3ccncc3)n2-c2ccc(C)cc2)cc1 was read as PostGolgi yeast 1, CYP2C9 inh 42, CYP2C19 inh 38, CYP2C9 act 0.6, CYP2C19 act 0.6 and PostGolgi ctrl -1.
`Clc1ccccc1Cn1nnc2c(Nc3ccccc3)ncnc21` gave PostGolgi yeast -3, CYP2C9 inh -22, CYP2C19 inh 8, CYP2C9 act 1.2, CYP2C19 act 0.9 and PostGolgi ctrl 16.
O=C(Nc1ccc2c(c1)OCO2)C1CCCN(c2nc3ccccc3s2)C1 (stereo not given) was read as PostGolgi yeast 8, CYP2C9 inh 54*, CYP2C19 inh 48, CYP2C9 act 0.5, CYP2C19 act 0.5 and PostGolgi ctrl 11.
`CCOC(=O)Cn1nc(-c2ccc(C)cc2)ccc1=O` gave PostGolgi yeast -1, CYP2C9 inh 52*, CYP2C19 inh 49, CYP2C9 act 0.5, CYP2C19 act 0.5 and PostGolgi ctrl 5.
Cc1ccc2nc(NC(=O)CCCc3nc4ccccc4s3)sc2c1 was read as PostGolgi yeast -3, CYP2C9 inh 2, CYP2C19 inh 7, CYP2C9 act 1, CYP2C19 act 0.9 and PostGolgi ctrl 45*.
CCOC(=O)c1nnn(-c2ccccc2C#N)c1C was read as PostGolgi yeast 4, CYP2C9 inh -70, CYP2C19 inh -17, CYP2C9 act 1.7, CYP2C19 act 1.2 and PostGolgi ctrl -2.
Screening CC1(C)CC(=O)c2c(-c3cccnc3)n[nH]c2C1 returned PostGolgi yeast -1, CYP2C9 inh -6, CYP2C19 inh 13, CYP2C9 act 1.1, CYP2C19 act 0.9 and PostGolgi ctrl 2.
Screening C(=N\Nc1ccc(-n2ccnc2)nn1)/c1ccccc1 returned PostGolgi yeast -7, CYP2C9 inh 93*, CYP2C19 inh 98*, CYP2C9 act 0.1, CYP2C19 act 0 and PostGolgi ctrl -5.
For Cc1csc(SCC(=O)Nc2cc(S(=O)(=O)N3CCCC3)ccc2Cl)n1 the results were PostGolgi yeast 13, CYP2C9 inh 54*, CYP2C19 inh 31, CYP2C9 act 0.5, CYP2C19 act 0.7 and PostGolgi ctrl 17.
Screening Cc1ccc(-c2ccc(=O)n(CC(=O)N3CCN(c4cc(Cl)ccc4C)CC3)n2)cc1 returned PostGolgi yeast 17, CYP2C9 inh -2, CYP2C19 inh 9, CYP2C9 act 1, CYP2C19 act 0.9 and PostGolgi ctrl 47*.
For CCN(CCCNC(=O)CCn1c(=O)[nH]c2ccccc2c1=O)c1cccc(C)c1 the results were PostGolgi yeast -5, CYP2C9 inh 24, CYP2C19 inh 67*, CYP2C9 act 0.8, CYP2C19 act 0.3 and PostGolgi ctrl 0.
Screening CCc1ccc(C(=O)Nc2ccc(S(=O)(=O)Nc3nc(C)cc(C)n3)cc2)o1 returned PostGolgi yeast 19, CYP2C9 inh 41, CYP2C19 inh 8, CYP2C9 act 0.6, CYP2C19 act 0.9 and PostGolgi ctrl -3.
COC(=O)c1sc(S(=O)(=O)N2CCN(c3ccccc3)CC2)c(C(=O)OC)c1C was read as PostGolgi yeast 3, CYP2C9 inh 78*, CYP2C19 inh 89*, CYP2C9 act 0.2, CYP2C19 act 0.1 and PostGolgi ctrl 11.
`CCOC(=O)N1CCC2(CC1)C(C#N)=C(N)Oc1n[nH]c(CSc3ccc(C)cc3)c12` gave PostGolgi yeast -11, CYP2C9 inh 70*, CYP2C19 inh 42, CYP2C9 act 0.3, CYP2C19 act 0.6 and PostGolgi ctrl -2.
`CC(C)c1ccc(/C=C/C(=O)NC2=NCCS2)cc1` gave PostGolgi yeast 3, CYP2C9 inh -6, CYP2C19 inh 10, CYP2C9 act 1.1, CYP2C19 act 0.9 and PostGolgi ctrl 33*.
Screening CC(C)C(=O)N(Cc1ccccc1)c1ccccn1 returned PostGolgi yeast 11, CYP2C9 inh -18, CYP2C19 inh 22, CYP2C9 act 1.2, CYP2C19 act 0.8 and PostGolgi ctrl 18.
For CCC1CCCCN1CCCNC(=O)CC1Oc2ccc(C)cc2NC1=O (stereo not given) the results were PostGolgi yeast 2, CYP2C9 inh 5, CYP2C19 inh -3, CYP2C9 act 0.9, CYP2C19 act 1 and PostGolgi ctrl 6.
CC(=O)Nc1nc(-c2cccs2)cs1 was read as PostGolgi yeast 6, CYP2C9 inh 54*, CYP2C19 inh 31, CYP2C9 act 0.5, CYP2C19 act 0.7 and PostGolgi ctrl 1.

Bioassay records deposited in PubChem BioAssay by several laboratories.
